Test results: PubChem BioAssay
Active and inactive are the calls of the source. Unless noted, how the calls were made is not given here.

Columns and labels:
[1] = compounds binding Alexa647 anti-His antibody – biochemical, small-molecule microarray, 635 nm fluorescence, artefact control for SMM control protein annotation, primary screen (AID 1128); settings: higher = more signal;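 further: score merges feature fluorescence with signal-to-noise for each printed compound spot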
[2] = system: Human papillomavirus type 1a E7 protein (residues 1-88); assay: HPV1a E7 small-molecule binders, primary screen, biochemical, small-molecule microarray, residues 1-88, 635 nm (AID 1129); settings: small-molecule microarray binding, fluorescence 635 nm; higher = more signal
[3] = target: Focal adhesion kinase 1 (Homo sapiens) (UniProt Q05397); assay: PTK2 protein binding on printed compound slides – biochemical, small-molecule microarray, 635/667 nm fluorescence, BSA, DTT, primary screen (AID 1130); settings: 635 nm fluorescence, higher = more signal;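 further: composite of spot emission at 667 nm and signal to noise over triplicate slides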
Sequence of Focal adhesion kinase 1 (Homo sapiens) (Q05397 whole entry, looked up): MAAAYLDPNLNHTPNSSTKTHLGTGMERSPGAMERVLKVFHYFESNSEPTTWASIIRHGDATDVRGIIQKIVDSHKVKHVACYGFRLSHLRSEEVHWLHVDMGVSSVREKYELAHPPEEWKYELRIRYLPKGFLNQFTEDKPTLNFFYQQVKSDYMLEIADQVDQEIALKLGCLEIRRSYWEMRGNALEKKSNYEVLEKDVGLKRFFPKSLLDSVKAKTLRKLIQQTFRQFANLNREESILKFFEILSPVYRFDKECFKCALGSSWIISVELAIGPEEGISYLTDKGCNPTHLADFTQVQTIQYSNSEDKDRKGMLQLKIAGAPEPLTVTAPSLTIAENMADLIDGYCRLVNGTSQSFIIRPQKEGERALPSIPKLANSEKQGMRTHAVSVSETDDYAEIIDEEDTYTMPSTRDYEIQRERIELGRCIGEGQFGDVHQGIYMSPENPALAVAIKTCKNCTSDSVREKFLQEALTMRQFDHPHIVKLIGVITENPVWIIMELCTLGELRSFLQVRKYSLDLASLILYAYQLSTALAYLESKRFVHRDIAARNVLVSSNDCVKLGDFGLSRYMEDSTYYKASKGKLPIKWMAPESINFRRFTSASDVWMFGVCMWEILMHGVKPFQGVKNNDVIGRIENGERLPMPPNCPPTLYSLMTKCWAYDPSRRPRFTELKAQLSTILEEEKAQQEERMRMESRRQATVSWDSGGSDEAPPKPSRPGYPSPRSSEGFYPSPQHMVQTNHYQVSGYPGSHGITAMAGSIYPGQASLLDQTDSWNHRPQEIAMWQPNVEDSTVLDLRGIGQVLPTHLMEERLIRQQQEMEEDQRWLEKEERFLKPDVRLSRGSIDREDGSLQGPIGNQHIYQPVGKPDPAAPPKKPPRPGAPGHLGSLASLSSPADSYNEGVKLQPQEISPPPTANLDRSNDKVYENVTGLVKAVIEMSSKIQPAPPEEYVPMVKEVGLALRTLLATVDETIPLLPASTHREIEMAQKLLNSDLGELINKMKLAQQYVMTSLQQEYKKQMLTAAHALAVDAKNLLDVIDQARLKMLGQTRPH

[4] = system: Fibrinogen (Alexa647-labelled); assay: Alexa647-fibrinogen binding to printed small molecules – biochemical, small-molecule microarray, 635/667 nm fluorescence, artefact control for SMM control-protein annotation, profiling panel (AID 1131); settings: fibrinogen-A647 binding fluorescence, higher = more signal;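 further: z-score merges 667 nm fluorescence with per-spot signal-to-noise over triplicate slides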
[5] = target: Follistatin (Homo sapiens) (UniProt P19883); assay: FST protein binding to printed compounds – biochemical, small-molecule microarray, 635/667 nm fluorescence, primary screen (AID 1132); settings: 635 nm fluorescence, higher = more signal
Sequence of Follistatin (Homo sapiens) (P19883 whole entry, looked up): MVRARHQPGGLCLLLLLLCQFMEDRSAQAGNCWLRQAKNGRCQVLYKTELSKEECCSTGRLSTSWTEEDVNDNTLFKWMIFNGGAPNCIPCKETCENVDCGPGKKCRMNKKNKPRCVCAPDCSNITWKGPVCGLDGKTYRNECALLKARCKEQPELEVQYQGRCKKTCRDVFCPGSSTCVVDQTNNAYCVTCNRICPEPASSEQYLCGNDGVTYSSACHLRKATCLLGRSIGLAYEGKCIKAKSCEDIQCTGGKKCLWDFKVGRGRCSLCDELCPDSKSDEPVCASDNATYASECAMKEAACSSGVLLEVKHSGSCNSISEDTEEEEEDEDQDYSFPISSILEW

[6] = target: Fibroblast growth factor 2 (Homo sapiens) (UniProt P09038); assay: basic fibroblast growth factor binding to printed compounds – biochemical, small-molecule microarray, 635/667 nm fluorescence, primary screen (AID 1133); settings: FGF2, fluorescence 635/667, higher = more signal
Sequence of Fibroblast growth factor 2 (Homo sapiens) (P09038 whole entry, looked up): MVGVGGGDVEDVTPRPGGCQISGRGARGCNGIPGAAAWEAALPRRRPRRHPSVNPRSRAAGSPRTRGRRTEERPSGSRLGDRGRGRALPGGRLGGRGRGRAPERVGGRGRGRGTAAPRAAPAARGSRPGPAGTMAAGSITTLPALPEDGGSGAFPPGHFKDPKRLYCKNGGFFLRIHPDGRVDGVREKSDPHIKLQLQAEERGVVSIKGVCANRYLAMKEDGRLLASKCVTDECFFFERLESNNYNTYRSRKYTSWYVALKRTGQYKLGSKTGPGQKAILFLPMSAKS

[7] = JC-1 mitochondrial potential readout, lung cancer cells – cell-based, A549, JC-1 fluorescence, basal, 24 h, 100 nL, profiling panel (AID 1138); settings: higher = more signal;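 further: A549 lung adenocarcinoma cells under basal conditions with no added stimulus; test concentration not given here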
Lefty1 = Lefty1 protein binding to printed compounds – biochemical, small-molecule microarray, 635/667 nm fluorescence, primary screen (AID 1139); settings: fluorescence 635/667, higher = more signal
[8] = system: wheat germ agglutinin (Triticum aestivum), Alexa647-labelled; assay: Alexa647-WGA lectin binding to printed small molecules – biochemical, small-molecule microarray, 635/667 nm fluorescence, artefact control for SMM control-protein annotation, profiling panel (AID 1140); settings: WGA-A647 binding, 635 nm fluorescence, higher = more signal;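 further: score merges 667 nm feature emission with signal to noise over triplicate slides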
[9] = target: Luciferin 4-monooxygenase (Photinus pyralis) (UniProt P08659); assay: inhibition of purified Photinus pyralis luciferase – biochemical, luminescence, purified enzyme, 2006 set, primary screen (AID 1141); settings: purified firefly luciferase, SteadyGlo luminescence, 30 min; higher = more signal, called active from +8 up or from −8 down;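 further: cell-free assay with purified firefly luciferase at 100 ng per well in PBS; test concentration not given here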
Sequence of Luciferin 4-monooxygenase (Photinus pyralis) (P08659 whole entry, looked up): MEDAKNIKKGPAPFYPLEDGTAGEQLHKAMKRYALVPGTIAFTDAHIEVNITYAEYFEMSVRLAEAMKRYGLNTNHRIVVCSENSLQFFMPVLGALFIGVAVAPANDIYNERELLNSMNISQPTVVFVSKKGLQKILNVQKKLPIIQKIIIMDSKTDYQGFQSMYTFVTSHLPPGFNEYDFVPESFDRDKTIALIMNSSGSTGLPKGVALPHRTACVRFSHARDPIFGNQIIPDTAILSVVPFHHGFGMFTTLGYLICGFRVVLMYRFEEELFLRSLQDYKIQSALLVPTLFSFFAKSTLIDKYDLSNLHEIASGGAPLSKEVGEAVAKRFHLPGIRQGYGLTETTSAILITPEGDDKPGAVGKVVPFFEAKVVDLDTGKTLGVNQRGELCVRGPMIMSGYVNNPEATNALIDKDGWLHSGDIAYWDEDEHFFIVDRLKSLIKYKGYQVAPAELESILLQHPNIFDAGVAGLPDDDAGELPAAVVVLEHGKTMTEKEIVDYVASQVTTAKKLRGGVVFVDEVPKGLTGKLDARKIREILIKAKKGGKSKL

[10] = system: Wnt5a (protein binding on small-molecule microarray); assay: small molecules binding Wnt5a protein – biophysical, small-molecule microarray, 635/667 nm fluorescence, primary screen (AID 1142); settings: 635 nm fluorescence, higher = more signal;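 further: fluorescence read at 667 nm with signal to noise per printed feature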
[11] = ATP-based viability of Huh7 replicon cells – cell-based, CellTiter-Glo luminescence, basal, 48 h, cytotoxicity control for HCV replication inhibitor project, primary screen (AID 1143); settings: higher = more signal, called active from +8 up or from −8 down;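 further: Huh7 hepatoma cells carrying a hepatitis C replication reporter with no stimulus; test concentration not given here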
[12] = Pseudomonas biofilm growth suppression – PAO1 strain, BacTiter-Glo luminescence, LB-PBS, primary screen (AID 1144); settings: P. aeruginosa PAO1 biofilm, 12 h, higher = more signal
[13] = basal CRE-LacZ reporter activity in PC12 – cell-based, unstimulated, primary screen (AID 1145); settings: no forskolin, luminescence, 4.5 h, higher = more signal, called active from +8 up or from −8 down
[14] = forskolin-driven CRE-LacZ activity in PC12 – cell-based, CRE-LacZ reporter, forskolin-stimulated, primary screen (AID 1146); settings: luminescence, 4.5 h, higher = more signal, called active from +8 up or from −8 down;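 further: PC12 cells with 6xCRE LacZ reporter stimulated by forskolin 10 µM; beta-galactosidase reporter signal reflecting CREB driven transcription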
[15] = target: Streptavidin (Streptomyces avidinii) (UniProt P22629); assay: compounds binding control protein streptavidin – biophysical, small-molecule microarray, 635/667 nm fluorescence, artefact control for SMM compound annotation, primary screen (AID 1147); settings: higher = more signal;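 further: signal reflects streptavidin binding to arrayed compounds as a control protein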
Sequence of Streptavidin (Streptomyces avidinii) (P22629 whole entry, looked up): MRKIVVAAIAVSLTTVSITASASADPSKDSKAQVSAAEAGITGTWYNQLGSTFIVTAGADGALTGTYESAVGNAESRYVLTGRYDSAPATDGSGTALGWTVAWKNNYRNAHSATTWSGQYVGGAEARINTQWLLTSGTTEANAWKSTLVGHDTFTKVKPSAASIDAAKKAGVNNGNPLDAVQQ

[16] = probe aInhba binding on compound microarray – biochemical, small-molecule microarray, 635/667 nm fluorescence, primary screen (AID 1148); settings: higher = more signal;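 further: score merges 667nm spot fluorescence with signal-to-noise for antibody binding to printed compounds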
Torsin-1A (Homo sapiens) [17] = target: Torsin-1A (Homo sapiens) (UniProt O14656); assay: TOR1A wild-type binding on microarray – cell lysate, small-molecule microarray, lysate, 635/667 nm, primary screen (AID 1149); settings: COS7 hTOR1A-WT lysate, 635 nm fluorescence, higher = more signal
Sequence of Torsin-1A (Homo sapiens) (O14656 whole entry, looked up): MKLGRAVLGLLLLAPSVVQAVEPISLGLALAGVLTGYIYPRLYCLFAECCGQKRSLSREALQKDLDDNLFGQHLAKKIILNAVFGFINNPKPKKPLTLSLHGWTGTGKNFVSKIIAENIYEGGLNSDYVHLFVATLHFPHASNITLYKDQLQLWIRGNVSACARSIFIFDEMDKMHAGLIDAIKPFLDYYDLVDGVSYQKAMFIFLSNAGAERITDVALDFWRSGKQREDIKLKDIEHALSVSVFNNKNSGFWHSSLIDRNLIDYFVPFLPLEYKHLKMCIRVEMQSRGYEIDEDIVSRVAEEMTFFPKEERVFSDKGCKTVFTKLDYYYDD

Torsin-1A (Homo sapiens) [18] = target: Torsin-1A (Homo sapiens) (UniProt O14656); assay: torsin A mutant lysate binding on microarrays – cell lysate, small-molecule microarray, COS7 lysate, 635/667 nm fluorescence, primary screen (AID 1150); settings: COS7 hTOR1A mutant lysate, 635 nm fluorescence, higher = more signal;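 further: score pools 667 nm emission and signal to noise measuring lysate protein binding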
[19] = system: Sonic hedgehog protein (Shh); assay: Sonic hedgehog microarray binding compounds – biochemical, small-molecule microarray, 635/667 nm fluorescence, primary screen (AID 1151); settings: 635 nm fluorescence, higher = more signal;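 further: Shh protein binding to compounds spotted on small-molecule microarray slides; score combines spot fluorescence intensity with signal-to-noise across triplicate slides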

Row | SMILES | composite z-score [1] | composite z-score [2] | composite z-score [3] | composite z-score [4] | composite z-score [5] | composite z-score [6] | z-score [7] | composite z-score (Lefty1) | composite z-score [8] | z-score [9] | composite z-score [10] | z-score [11] | z-score [12] | z-score [13] | z-score [14] | composite z-score [15] | composite z-score [16] | composite z-score (Torsin-1A (Homo sapiens) [17]) | composite z-score (Torsin-1A (Homo sapiens) [18]) | composite z-score [19]
1 | O=C1[C@H]2[C@H]3[C@H](O)[C@H](O)CC(=NO[C@@H]4O[C@H](CO)[C@@H](O)[C@H](O)[C@H]4O)[C@@H]3CC[C@H]2C(=O)N1C1CCCCC1 | -0.293 | 0.486 | -0.0408 | 0.384 | 0.284 | 0.415 | 0.76 | 0.578 | 0.0714 | -0.33 (inactive) | 0.258 | 0.0805 (inactive) | 0.577 (inactive) | 0.342 (inactive) | 0.758 (inactive) | 0.247 | 0.0342 | 0.603 | 0.0159 | 0.635
2 | C[C@@H]1CC[C@H]2C(=O)OC(Cc3ccccc3)CN2[C@H]1c1ccc(Br)cc1 (stereo not given in full) | 0.227 | 0.238 | -0.0103 | 0.853 | 0.329 | 0.867 | 1.57 | 0.789 | 0.339 | -0.679 (inactive) | -0.0444 | -0.395 (inactive) | 0.7 (inactive) | 1.2 (inactive) | -0.517 (inactive) | 0.221 | -0.0963 | 0.172 | -0.0439 | 0.513
3 | CCOC(=O)CCN1C(=O)[C@H]2[C@H]3[C@H](O)[C@H](O)CC(=NO[C@@H]4O[C@H](CO)[C@@H](O)[C@H](O)[C@H]4O)[C@H]3CC[C@H]2C1=O | 0.919 | 0.544 | 0.068 | 0.551 | 0.0489 | 0.599 | -0.658 | 0.49 | -0.104 | 0.493 (inactive) | -0.167 | 0.38 (inactive) | 0.132 (inactive) | 0.241 (inactive) | 0.497 (inactive) | -0.0432 | -0.05 | 0.629 | 0.307 | 0.493
4 | COc1ccc(O[C@H]2C=C[C@@H](c3ccccc3)O[C@@H]2CON=C(C)CCN2CCCc3nc(C)c(C)cc32)cc1 | 1.5 | 0.957 | 0.0143 | 0.328 | 0.651 | 0.529 | 1.16 | 0.408 | 0.584 | 0.715 (inactive) | 0.0474 | -0.381 (inactive) | -0.291 (inactive) | 2.46 (inactive) | 0.544 (inactive) | 0.294 | -0.0079 | 0.476 | 0.46 | 0.661
5 | COc1ccc(O[C@H]2C=C[C@@H](c3ccccc3)O[C@@H]2COC(=O)NCc2cccc3ccccc23)cc1 | -0.816 | -0.406 | -0.235 | -0.138 | -0.0584 | 0.353 | 1.07 | 0.0182 | -0.317 | 0.441 (inactive) | -0.092 | -1.55 (inactive) | 0.928 (inactive) | 0.745 (inactive) | 1.56 (inactive) | 0.493 | -0.218 | 0.0485 | 0.225 | 0.401
6 | CO[C@@H](C1CCCCC1)[C@@H](C)[C@H](OCc1cccc(Br)c1)[C@@H](C)CO | -0.833 | -0.0434 | -0.299 | -0.106 | 0.265 | 0.286 | -0.72 | 0.407 | -0.181 | 0.158 (inactive) | -0.098 | -2.1 (inactive) | 0.115 (inactive) | 2.93 (inactive) | 0.432 (inactive) | -0.0731 | 0.0442 | -0.0604 | 0.467 | 0.458
7 | C[C@@H]1CC[C@@H](C(=O)O)N[C@H]1c1cccc(N2CCOCC2)c1 | 0.06 | 0.827 | 0.455 | 0.301 | 0.769 | 0.652 | 2.11 | 0.554 | 0.227 | -1.34 (inactive) | -0.0449 | -0.538 (inactive) | -1.08 (inactive) | -0.974 (inactive) | -1.29 (inactive) | 0.032 | -0.273 | 0.482 | 0.944 | 0.908
8 | C[C@@H](c1ccccc1)N1C(=O)[C@H]2[C@H]3[C@H](O)[C@H](O)CC(=NOC[C@@H](O)COCc4ccco4)[C@H]3CC[C@H]2C1=O | 0.0749 | -1.09 | -0.546 | 0.658 | 1.1 | 1.36 | -0.882 | 1.05 | 0.0723 | 0.997 (inactive) | -0.0017 | 0.523 (inactive) | 1 (inactive) | 1.5 (inactive) | 0.81 (inactive) | -0.304 | -0.253 | 3.17 | 2.95 | 1.65
9 | C[C@@H]1CC[C@H]2C(=O)O[C@@H](CN=[N+]=[N-])CN2[C@H]1c1ccc(Br)cc1 | 2.89 | 1.15 | 0.694 | 0.952 | 0.515 | 0.376 | 0.285 | 0.506 | 0.829 | -1.59 (inactive) | -0.0229 | -3.67 (inactive) | -0.608 (inactive) | 3.37 (inactive) | -0.833 (inactive) | 0.414 | -0.179 | 0.48 | 0.581 | 0.888
10 | CCCC[C@H]1CN2[C@@H](CC[C@@H](C)[C@@H]2c2ccc(Br)cc2)C(=O)O1 | 0.256 | 1.17 | 0.307 | 0.831 | 0.53 | 0.198 | 0.962 | 0.326 | 0.542 | -2.12 (inactive) | 0.132 | -1.44 (inactive) | 0.616 (inactive) | 0.755 (inactive) | -0.0888 (inactive) | 0.426 | -0.0494 | 0.836 | 0.716 | 0.456
